Assay results reported in PubChem BioAssay AID1053125 (Broad Institute, 2014).
Results with a measured potency or affinity are listed apart. Unmarked numbers belong to inactive results.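 The calls were made as follows: active = viability loss whose fitted half-maximal concentration is at most twice the top valid tested dose; inconclusive = flat curve with 30 to 70% loss, or poor fit; inactive = the rest.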

Assay: viability loss in HepG2 liver cells – cell-based, ATP luminescence, cherry-pick, set 6, cytotoxicity control, dose response (AID 1053125);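 also: negative values mean loss of viability signal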
Details: ATP luminescence (CellTiter-Glo), 72 h; series mostly up to 26 µM; activity change, negative = cytotoxicity: at the top concentration
With `CCOc1ccc(S(=O)(=O)Nc2ccc(C(=O)N(CC)CC(=O)NCc3cccs3)cc2)cc1` the “activity change, negative = cytotoxicity” value was -9.89%.
With `CC(C)C(=O)Nc1sc2c(c1C(N)=O)CCN(Cc1ccccc1)C2` the “activity change, negative = cytotoxicity” value was -11%.
For `CCc1nc2ccc(C(=O)NCCc3c[nH]c4ccccc34)cn2c1N(C=O)CCC(C)C`, the “activity change, negative = cytotoxicity” value was -13.9%.
With `O=C(CCc1c[nH]c2ccccc12)OCC(=O)c1ccccc1` the “activity change, negative = cytotoxicity” value was -4.54%.
For `C[C@H](NC(=O)c1nc[nH]c1C(=O)N[C@@H](Cc1ccccc1)C(=O)OC(C)(C)C)C(=O)OCc1ccccc1`, the “activity change, negative = cytotoxicity” value was 1.48%.
In the case of `O=c1[nH]c(Nc2ccccc2Cl)cc2ccccc12`, the “activity change, negative = cytotoxicity” value is reported as 28.1%.
For `CCN(CC)CCN1C2=C(C(=O)CC(C)(C)C2)C(c2cccc(F)c2)C2=C1CC(C)(C)CC2=O`, the “activity change, negative = cytotoxicity” value was -3.85%.
For `Cc1ccc(-c2nc3ccsc3c(=O)[nH]2)cc1`, the “activity change, negative = cytotoxicity” value was -13.5%.
In the case of `COc1ccccc1N1CCN(C2CCC(C)CC2)CC1` (configuration not stated), the “activity change, negative = cytotoxicity” value is reported as -3.96%.
In the case of `CC(C)CCN(CCC(C)C)CC(O)Cn1c2ccccc2c(=O)c2ccccc21` (configuration not stated), the “activity change, negative = cytotoxicity” value is reported as -16%.
In the case of `N=c1c(C(=O)NCC2CCCO2)cc2c(=O)n3ccccc3nc2n1Cc1ccc(Cl)cc1` (configuration not stated), the “activity change, negative = cytotoxicity” value is reported as -14.8%.
With `CSC1=NSC2=NC(=O)/C(=C/c3coc4ccc(O)cc4c3=O)C(=N)N12` the “activity change, negative = cytotoxicity” value was -14.4%.
In the case of `Cc1cc2cc(CNC(=O)c3ccco3)ccc2n1C`, the “activity change, negative = cytotoxicity” value is reported as -16%.
With `O=C(CCCn1c(=O)c2sccc2n(Cc2cc(=O)n3ccccc3n2)c1=O)NCc1ccco1` the “activity change, negative = cytotoxicity” value was -8.29%.
In the case of `CCOC(=O)c1oc2c(CN3CCN(CCO)CC3)c(O)c(CC)cc2c(=O)c1-c1nc2ccccc2s1`, the “activity change, negative = cytotoxicity” value is reported as -18%.
In the case of `N=c1oc2cc(O)ccc2cc1C(=O)Nc1ccc(Br)cc1`, the “activity change, negative = cytotoxicity” value is reported as -15.2%.
In the case of `O=C(/C=C/c1ccccc1)C1=C(O)C(=O)N(CCO)C1c1ccc2c(c1)OCO2` (configuration not stated), the “activity change, negative = cytotoxicity” value is reported as -10.5%.
